Source: PubChem BioAssay
E coli growth-1 = E. coli growth inhibition. OD600 absorbance (no concentration beside the values). Escherichia coli growth, OD600, 23 h; stronger effect = lower value. 330,000 tested, 0.21% active;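 active = OD600 absorbance below the run mean of sample wells minus 3.6 SD, in any replicate, cut at about 0.56 in these data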
E coli growth-2 = counter-screen for AddAB inhibitors: E. coli growth inhibition; 330,000 tested, 0.27% active; E. coli V3065 growth, OD600 absorbance, 18 h; inhibition, % at 11.9 µM;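 active = inhibition above the campaign's mean inhibition across all tested compounds plus 3 SD, cut at about 9.9% in these data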;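 note: uninfected addAB+ strain grown without phage in ampicillin broth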
phage Ecoli inh = E. coli growth loss with phage present; growth absorbance; inhibition, % at 11.9 µM; 360,000 tested, 0.26% active; in the data active = inhibition above about 11%
AddAB inh = less growth of phage-infected E. coli with AddAB | E. coli expressing H. pylori AddAB, absorbance growth | 330,000 tested, 0.29% active | inhibition, % at 11.9 µM; in the data active = inhibition above about 12%
Tat transport = E. coli Tat transport inhibition. E. coli MC4100 TorA-mCherry Tat export, fluorescence. inhibition, % at 10 µM. 340,000 tested, 0.036% active. AID 488895;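 active = mean replicate inhibition at least 50% and at least half of replicates individually reaching 50%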;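 note: exported cargo escapes ClpAP degradation while cytoplasmic cargo is degraded and loses fluorescence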
A number is an active result; i = inactive; nt = not tested or not shown. Most compounds without a hit are left out; they make up all but 0.5% or so of the library.

SMILES | E coli growth-1 | E coli growth-2 | phage Ecoli inh | AddAB inh | Tat transport
Cc1ccccc1NN=C1CCCNC1=O | i | nt | nt | nt | nt
O=[N+]([O-])c1ccc(O)c(C=NNc2nn[nH]n2)c1 | i | nt | nt | nt | nt
COc1ccc(C2C=CCN(C(=O)c3ccccc3)C(Cc3ccccc3)C(=O)N2Cc2ccc(F)cc2)cc1 (stereo not given) | i | nt | nt | nt | nt
CC(C)C[C@@H]1CN=C(N)N1C[C@@H]1CCCN1C[C@@H](C(C)C)N1C[C@@H](Cc2ccccc2)N(CCc2ccc(Cl)c(Cl)c2)C1=N | 0.07 | i | i | i | i
O=C(Nc1ccc(N2CCCC2)c(Cl)c1)c1ccc([N+](=O)[O-])o1 | i | nt | i | nt | i
COc1ccc(OCc2cc(C(=O)N(C)C3CCOC3)no2)c(Cl)c1 (stereo not given) | i | i | i | i | i
COc1ccc(CC(N)C(=O)NC2C(CO)OC(n3cnc4c(N(C)C)ncnc43)C2O)cc1 (stereo not given) | 0.3 | nt | nt | nt | nt
Oc1c(Cl)cc(Cl)cc1CNc1nc2ccccc2[nH]1 | 0.42 | i | i | i | i
O=C(Nc1cccc([N+](=O)[O-])c1)c1ccncc1 | i | i | i | i | i
O=C1CC(c2ccc(S(=O)(=O)NC3CC3)cc2)CN1 (stereo not given) | i | i | i | i | i
COc1ccc(CC(C)=NNC(=O)c2c[nH]c3ccccc23)cc1OC | i | nt | nt | nt | nt
Cc1cnc(C=NNC(N)=S)c2cccc(N)c12 | nt | nt | i | nt | i
CCC(=O)Nc1ccc2nc(C)n(CC(=O)Nc3ccccc3)c(=O)c2c1 | i | i | i | i | i
CC(CCC(=O)O)C1CCC2C3C(O)CC4CC(O)CC[C@]4(C)C3CC[C@]12C (stereo not given in full) | i | nt | nt | nt | nt
CN(C)c1ccc(/C=C/c2ccc3ccccc3[n+]2C)cc1 | 0.29 | 18 | i | 28 | i
Oc1ccc(C=NN2CCOCC2)c(O)c1O | i | nt | nt | nt | nt
FC(F)(F)c1nnc(Nc2ccc(Cl)cc2)s1 | i | i | i | i | i
Cc1cnc(CNC(=O)c2ccc3oc(C(C)C)nc3c2)[nH]1 | i | i | i | i | i
COC(=O)C1CC1C(NC(=O)c1ccccc1)c1ccccc1 (stereo not given) | i | nt | nt | nt | nt
Cn1c(=O)c2nnn(N=C(c3ccccc3)C3CC3)c2n(C)c1=O | i | nt | nt | nt | nt
O=[N+]([O-])c1ccc(C=NNS(=O)(=O)c2ccc(F)cc2)o1 | 0.44 | nt | nt | nt | nt
COc1cccc(NC(=O)Nc2ccc(C)c(Cl)c2)c1 | i | i | i | i | i
CC1=NN(/C(=N/c2nnc(C)s2)Nc2ccccc2)[C@H](c2cccc3ccccc23)S1 | i | nt | nt | nt | nt
CCCCCCCCCCCCCCCC[n+]1ccccc1 | 0.057 | nt | i | nt | i
O=[N+]([O-])c1cc(C(F)(F)F)ccc1N1CCN(S(=O)(=O)c2ccc3ccccc3c2)CC1 | 0.54 | i | i | i | i
SMILES | E coli growth-1 | E coli growth-2 | phage Ecoli inh | AddAB inh | Tat transport
Cc1ccc(C(C)C)c(OCc2nn(CC(=O)c3ccc(Cl)cc3)c3[n+]2CCCCC3)c1 | 0.071 | i | i | i | i
CCCOc1ccc(C(=O)NNC(=S)NC(=O)CC)cc1 | 0.4 | i | i | i | i
O=[N+]([O-])c1ccc(N=Nc2c(Cl)cc(O)cc2Cl)cc1 | 0.403 | i | i | i | i
CCc1ccccc1NC(=O)CC1SC(=Nc2nccs2)N(CC)C1=O (stereo not given) | i | nt | nt | nt | nt
COC(=O)C1N2C(=O)C(NC(=O)COc3ccccc3)C2SC1(C)C (stereo not given) | i | nt | nt | nt | nt
COC1C=CO[C@@]2(C)Oc3c(C)c(O)c4c(O)c(c5c(nc6cc(C)ccn65)c4c3C2=O)NC(=O)C(C)=CC=CC(C)C(O)C(C)C(O)C(C)C(OC(C)=O)C1C (stereo not given in full) | 0.062 | nt | nt | nt | nt
CCN1CSC(=S)N(Cc2ccccc2)C1 | i | i | i | i | i
CN(C)CCOc1ccc(-c2c(-c3ccccc3)sc3ccccc23)cc1 | 0.34 | i | i | i | i
Cc1cc(C(=O)NN=Cc2ccc([N+](=O)[O-])o2)c(C)o1 | i | nt | nt | nt | nt
O=C(NN=Cc1ccc([N+](=O)[O-])o1)c1ccc(O)cc1 | 0.41 | nt | nt | nt | nt
CC=CC(=O)Nc1cccc(C2=NOC3(C2)CC(C(N)=O)N(C(=O)C=CCC)C3)c1 (stereo not given) | i | nt | nt | nt | nt
CCCCCCCCC(=O)N1CCN(c2cc3c(cc2F)c(=O)c(C(=O)O)cn3CC)CC1 | 0.42 | i | i | i | i
O=C(Nc1ccccc1)Nc1ccc2nnsc2c1 | 0.4 | i | i | i | i
O=C(COc1ccc([N+](=O)[O-])cc1)Nc1cc(S(=O)(=O)N2CCCCC2)ccc1N1CCCCC1 | i | i | i | i | 64
Cc1ccc(C(=O)Nc2nnc(-c3ccco3)o2)cc1C | i | i | i | i | i
